High-throughput results as filed in PubChem BioAssay.
GSTO1 inh = GSTO1 inhibition, counter-screen for RBBP9 inhibitors; recombinant GSTO1, activity-based probe fluorescence polarization; inhibition, % at 5.96 µM; actives 1.1% (n = 300,000); AID 1974;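 active = inhibition above the campaign mean inhibition plus 3 SD, cut at about 35% in these data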
PAD4 inh = blocks human protein arginine deiminase 4 | Q9UM07 | recombinant PAD4, RCA probe fluorescence polarization | inhibition, % at 6.36 µM | actives 0.41% (n = 330,000) | AID 485272;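 active = percent inhibition above a cutoff equal to the mean of all tested compounds plus 3 SD, cut at about 15% in these data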
Target sequence (Q9UM07 whole entry, looked up): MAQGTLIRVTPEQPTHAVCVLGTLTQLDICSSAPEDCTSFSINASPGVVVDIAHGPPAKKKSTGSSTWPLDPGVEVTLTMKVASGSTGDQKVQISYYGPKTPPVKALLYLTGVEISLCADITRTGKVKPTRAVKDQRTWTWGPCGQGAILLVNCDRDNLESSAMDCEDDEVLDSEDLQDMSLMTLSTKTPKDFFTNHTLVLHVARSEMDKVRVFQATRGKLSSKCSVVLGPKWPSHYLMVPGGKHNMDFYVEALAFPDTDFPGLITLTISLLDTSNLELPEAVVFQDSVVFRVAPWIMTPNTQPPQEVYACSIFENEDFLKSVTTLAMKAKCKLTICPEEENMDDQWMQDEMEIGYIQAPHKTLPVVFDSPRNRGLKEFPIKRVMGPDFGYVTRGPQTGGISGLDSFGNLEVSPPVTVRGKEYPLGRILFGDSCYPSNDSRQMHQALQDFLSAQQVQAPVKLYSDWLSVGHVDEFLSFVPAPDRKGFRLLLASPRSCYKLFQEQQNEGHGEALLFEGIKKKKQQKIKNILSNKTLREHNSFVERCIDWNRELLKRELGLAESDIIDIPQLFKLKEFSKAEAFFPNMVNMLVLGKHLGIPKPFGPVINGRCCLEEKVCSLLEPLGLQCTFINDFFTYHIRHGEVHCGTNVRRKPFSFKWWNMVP
PME-1 inh = PME-1 (human) inhibition | inhibition, % at 5.9 µM | AID 2130 | Q9Y570 | recombinant PME-1, FP-Rh probe fluorescence polarization | actives 0.53% (n = 320,000);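 active = inhibition above the campaign mean of all compounds plus 3 SD, cut at about 26% in these data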;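 also: competitive labeling of PME-1 active site by serine hydrolase directed probe; inhibitors block probe labeling so polarization falls and inhibition rises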
Fam108B counter = blocks mouse Fam108B hydrolase in RBBP9 counter-screen | AID 1947 | actives 0.33% (n = 300,000) | inhibition, % at 9.51 µM | recombinant Fam108B, FP-Rh probe fluorescence polarization;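 active = inhibition above the screen mean inhibition plus 3 SD, computed separately per campaign, cut at about 18% in these data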;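 also: inhibitors lower polarization as less probe binds the enzyme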
LYPLA1 counter = blocks human lysophospholipase 1, a PME1 counter-screen. O75608. recombinant LYPLA1, FP-Rh probe fluorescence polarization. inhibition, % at 5.9 µM. actives 0.16% (n = 320,000). AID 2174;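 active = inhibition above the mean of all tested compounds plus 3 SD, set per campaign, cut at about 14% in these data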;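 also: inhibitors block serine hydrolase probe labeling of LYPLA1 so polarization falls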
LYPLA2 counter = counter-screen for PME1 inhibitors: inhibitors of human LYPLA2. O95372. inhibition, % at 5.9 µM. recombinant LYPLA2, FP-Rh probe fluorescence polarization. actives 0.38% (n = 320,000);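 active = inhibition above the screen-wide mean plus 3 SD, limit set per campaign, cut at about 26% in these data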
LYPLA2 confirm = LYPLA2 (human) inhibition, confirmation counter-screen; shares compounds with LYPLA2 counter; recombinant LYPLA2, FP-Rh probe fluorescence polarization; inhibition, % at 5.9 µM; actives 72% (n = 1,100);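 active = mean inhibition across replicates above the hit cutoff set in the primary screen, cut at about 26% in these data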;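 also: blocked labeling of the enzyme by serine hydrolase FP-Rh probe lowers polarization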
LYPLA2 gel ABPP = blocks human acyl-protein thioesterase 2 in gel ABPP; inhibition, % at 20 µM; actives 30% (n = 150); rhLYPLA2 in mouse brain proteome, gel ABPP FP-Rh; shares compounds with LYPLA2 counter;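 active = inhibition of LYPLA2 enzyme probe labeling above about 50%, limit read from the data; inactive = inhibition below that limit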;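 also: loss of FP-Rh probe labeling of the LYPLA2 gel band measured as band density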
PAD4 confirm = PAD4 (human) inhibition, confirmed. shares compounds with PAD4 inh. recombinant PAD4, RCA probe fluorescence polarization. inhibition, % at 6.36 µM. actives 28% (n = 1,200);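 active = mean inhibition across replicates above the hit cutoff set by the earlier primary screen, cut at about 15% in these data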;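 also: inhibitors block active-site labeling by the probe so polarization falls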
Of the large screens only hits and unclear results are named; the others gave an inactive call (follow-up assays come after a bar, where shown). Shown are actives, neighbours in structure and some others; about 1.8% of the full set was active somewhere.

COc1ccccc1/C=N/N=C(/N)N[N+](=O)[O-]	PAD4 inh 16 | PAD4 confirm inactive
C#C[C@]1(O)CC[C@H]2[C@@H]3CCC4=Cc5nc6nc7ccccc7n6cc5C[C@]4(C)[C@H]3CC[C@@]21C	PAD4 inh 19 | PAD4 confirm inactive
C[n+]1c(-c2ccccc2)sc2ccccc21	PAD4 inh 15 | PAD4 confirm inactive
CCC(=NCCCn1ccnc1)c1c(O)n(Cc2ccccc2)c(=O)[nH]c1=O	none
CN1/C(=C\C=C\C2=[N+](C)c3ccc4ccccc4c3C2(C)C)C(C)(C)c2ccccc21	PAD4 inh 119.4, PME-1 inh 178.6
Cc1cc(Br)c(NC(=O)CN2CC=C(c3ccccc3)CC2)c(Br)c1	PME-1 inh 30.5
Cc1ccc(Cn2nnnc2CN2CCC(n3nnc4cc(C(F)(F)F)ccc43)CC2)cc1	none
O=C1CC(=O)N(c2ccccc2)C(=O)N1c1ccccc1	none
CCN1/C(=C\C=C\C2=[N+](CC)c3ccccc3C2(C)C)C(C)(C)c2ccccc21	PAD4 inh 145 | PAD4 confirm 101
O=C(COc1ccc(Cl)cc1)N1CCN(Cc2ccc([N+](=O)[O-])cc2)CC1	LYPLA2 counter 57 | LYPLA2 confirm 61 | LYPLA2 gel ABPP inactive
COc1ccc(OCC(=O)N2CCN(Cc3nc4cc([N+](=O)[O-])ccc4n3C)CC2)cc1	none
COc1cc(C(c2c(C)[nH]n(-c3ccccc3)c2=O)c2c(C)[nH]n(-c3ccccc3)c2=O)cc(OC)c1OC	GSTO1 inh 79, PAD4 inh 69 | PAD4 confirm inactive
CCN(CC)c1ccc(N=Cc2c(O)n(Cc3ccco3)c(=O)[nH]c2=O)cc1	PAD4 inh 16 | PAD4 confirm inactive
CC(C)n1c(O)c(C=NCc2cccnc2)c(=O)[nH]c1=S	none
O=C(COc1ccccc1)N1CCN(CCN2C(=O)c3cccc4cccc(c34)C2=O)CC1	none
C=CCn1c(O)c(C(C)=Nc2ccc(N(CC)CC)cc2)c(=O)[nH]c1=O	PAD4 inh 19 | PAD4 confirm inactive
O=C1CN=C(c2ccccc2)c2cc(Br)ccc2N1	none
Cc1cccc(N=Nc2ccc(N(C)C)cc2)c1	none
CCN(CC)C(=O)c1ccc(NC(=O)COc2ccccc2F)cc1	none
COCCNC(=O)c1c(NC(=O)c2ccc(Br)o2)n(Cc2ccccc2)c2nc3ccccc3nc12	GSTO1 inh 77, PAD4 inh 54 | PAD4 confirm inactive
CCN(CC)c1ccc(N=Cc2c(O)n(CCc3ccc(OC)c(OC)c3)c(=O)[nH]c2=O)cc1	none
CCOC(=O)C1(c2ccccc2)CCN(CCC(C#N)(c2ccccc2)c2ccccc2)CC1	none
Cc1ccccc1NP(=O)(Oc1ccccc1F)Oc1ccccc1F	PME-1 inh 38.9
O=C(COc1ccc(Cl)cc1Cl)N1CCN(C/C=C/c2ccccc2)CC1	LYPLA2 counter 76 | LYPLA2 confirm 78 | LYPLA2 gel ABPP 56
O=C1CN(C(=O)COC(=O)Cc2ccccc2)c2ccccc2N1	GSTO1 inh 34.9
C[CH2][Hg][S]c1ccccc1C(=O)O	PAD4 inh 38 | PAD4 confirm 50
OCCNc1c2c(nc3ccccc13)CCCC2	none
CC1=Nc2ccccc2/C1=C/c1c(O)[nH]c(=O)[nH]c1=O	none
CCN(CC)CCN=C(C)c1c(O)n(-c2ccccc2OC)c(=O)[nH]c1=O	none
COc1cccc(C(=O)C2CN(C)CC2c2ccc(Cl)cc2)c1 (configuration not stated)	none
